Only some compounds are listed: those with a hit (about 1.1% of all), similar ones and a draw of the others.
ID4 SMM = binds human ID4 protein on microarray. P47928. small molecule microarray, Flag-ID4 binding, fluorescence F/B. calls only. hit rate 1.2% among 31,000. AID 624137; call rule not given here;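 also: a binder raises fluorescence above local background on the spot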
Target sequence (P47928 whole entry, looked up): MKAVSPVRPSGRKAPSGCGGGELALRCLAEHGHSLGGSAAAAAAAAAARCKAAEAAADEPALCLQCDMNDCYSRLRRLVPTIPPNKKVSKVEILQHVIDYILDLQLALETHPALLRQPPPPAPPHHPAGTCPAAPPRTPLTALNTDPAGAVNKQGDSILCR
STK33 kin inh = blocks human STK33 kinase activity; ADP-Glo luminescence, MBP substrate; Q9BYT3; inhibition, % at 12.5 µM; hit rate 0.44% among 27,000; in the data active = inhibition above about 20%
* = called active by the depositor; i = inactive; x = no result shown; + = active, no number.

SMILES | ID4 SMM | STK33 kin inh
COC(=O)Nc1sc2c(c1C(=O)NCc1ccco1)CCCC2 | + | 3
COc1cccc(S(=O)(=O)N(C)C[C@@H]2Oc3ncc(C#Cc4ccccc4)cc3C(=O)N([C@H](C)CO)C[C@@H]2C)c1 | x | 7
Cn1c(=O)c2[nH]c(NCCN3CCOCC3)nc2n(C)c1=O | + | 3
C[C@@H]1CN([C@H](C)CO)C(=O)c2cc(C#CC(C)(C)O)cnc2O[C@H]1CN(C)Cc1ccccn1 | i | x
Cc1ccc(S(=O)(=O)N2CCN(Cc3ccc(OCCO)cc3)CC2)cc1 | i | -1
CC(CCC(=O)NCC(=O)O)C1CCC2C3CCC4CC(O)CCC4(C)C3CC(O)C12C (configuration not stated) | i | x
COCc1nc2ccccc2n1CCOc1ccc(Cl)cc1 | i | -3
CCn1c2ccccc2n2c(SCCOc3ccc(C)cc3)nnc12 | i | 0
CCN1CCN(C(=S)c2cc(I)c(OCC(=O)Nc3cccc(C)c3)c(OC)c2)CC1 | i | 2
O=C(CSc1nnc(-c2ccco2)n1-c1cccc2ccccc12)Nc1ccc(C(=O)O)cc1 | + | -1
Cc1ccc(-c2nc3cc(NC(=O)COc4ccccc4[N+](=O)[O-])ccc3o2)cc1 | i | 0
NCCCCCCNC(=O)[C@@H]1C[C@@H]2C(=O)NCC(=O)N2[C@@H]1c1cccc(OCCO)c1 | + | -3
C[C@H]1CCCCO[C@@H](CN(C)C(=O)Nc2ccccc2)[C@@H](C)CN([C@@H](C)CO)C(=O)c2cc(NC(=O)c3ccncc3)ccc2O1 | + | x
Cc1ccc(NC(=O)CSc2nnnn2-c2ccc(Cl)c(C(=O)O)c2)cc1C | + | -2
COc1ccc(-c2nc(SCC(=O)Nc3ccc(Br)c(C)c3C)n[nH]2)cc1 | i | -1
O=C1c2ccccc2C(=O)N1C[C@@H]1CCCN(Cc2cccc(OCCO)c2)C1 | i | -2
NCCCCCCNC(=O)[C@H]1C[C@H]2C(=O)N[C@@H](Cc3ccccc3)C(=O)N2[C@H]1c1cccc(OCCO)c1 | + | -10
CCc1c(C)sc(NC(=O)c2cc(-c3ccccn3)nc3c(C)cccc23)c1C(=O)N1CCCCC1 | i | 3
CCCCn1c(SCC(N)=O)nc2c1c(=O)n(C)c(=O)n2C | i | 3
O=C(CC1CC1)Nc1ccc2c(c1)[C@@H]1C[C@H](CC(=O)NC3CCCC3)O[C@H](CO)[C@@H]1O2 | + | x
Cc1sc2ncn(CC(=O)Nc3cccc(Cl)c3C)c(=O)c2c1-c1ccccc1 | i | 1
CN(C)S(=O)(=O)c1ccc2c(c1)/C(=C/c1cc3c([nH]1)CCCC3)C(=O)N2 | i | 22
O=C1C=CC(=O)c2c(O)c(Cl)c(Cl)c(O)c21 | x | 22*
Cc1cc(C)cc(N(CC(=O)Nc2c(C)cc(C)cc2C)S(C)(=O)=O)c1 | i | -1
CC(C)=CC(=O)CC(O)(c1ccccc1)c1ccccc1 | i | x
SMILES | ID4 SMM | STK33 kin inh
COc1ccc(S(=O)(=O)N(C)C[C@@H]2Oc3ccc(NC(=O)c4ccncc4)cc3CC(=O)N([C@@H](C)CO)C[C@@H]2C)cc1 | x | 5
Cn1c2ccccc2c2nnc(SCCN3CCCCC3)nc21 | + | 1
OCC1(CO)COC(COc2ccccc2)=N1 | + | x
CC[C@H](CO)Nc1nc(NCc2ccccc2)c2ncn(C(C)C)c2n1 | i | 17
Cn1cc(C2=C(c3cn(CCCSC(=N)N)c4ccccc34)C(=O)NC2=O)c2ccccc21 | x | 106*
C[C@@H]1O[C@@H](O[C@H]2[C@H](OC(=O)[C@]34CCC(C)(C)C[C@H]3C3=CCC5[C@@]6(C)C[C@H](O)[C@H](O[C@@H]7O[C@H](C(=O)O)[C@@H](O)[C@H](O)[C@H]7O)[C@@](C)(CO)C6[C@H](O)C[C@@]5(C)[C@]3(C)C[C@H]4O)O[C@@H](CO)[C@@H]2O)[C@H](O)[C@H](O)[C@H]1O[C@@H]1OC[C@@H](O)[C@H](O[C@H]2OC[C@](O)(CO)[C@H]2O)[C@H]1O (some centres not stated) | i | -4
CC(=O)N(C)C[C@@H]1Oc2ncc(C#Cc3ccc(F)cc3)cc2C(=O)N([C@@H](C)CO)C[C@@H]1C | i | x
C=CCNc1sc(C)nc1C(N)=O | x | 1
COC(=O)Nc1sc2c(c1C(=O)NCc1ccco1)CCC2 | i | 3
COC(=O)c1ccccc1NC(=O)Cn1c(C(F)(F)F)nc2ccccc21 | i | 1
NCCCCCNC(=O)[C@H]1C[C@H]2C(=O)N3CCC[C@H]3C(=O)N2[C@H]1c1cccc(OCCO)c1 | x | -2
CNC[C@H]1Oc2ccc(NS(C)(=O)=O)cc2C(=O)N([C@@H](C)CO)C[C@@H]1C | x | 0
COc1cc(/C=C2\Oc3cc(O)cc(O)c3C2=O)cc(OC)c1O | x | 88*
Cc1ccc(-c2nn(C)c(=O)c3ccccc23)cc1CNC(=O)CN1CCOCC1 | i | -9
COC(=O)c1cn(CCCNC(=O)[C@H](Cc2ccccc2)NS(=O)(=O)c2ccc(C)cc2)nn1 | + | x
CNC[C@H]1Oc2ccc(NC(=O)c3ccncc3)cc2C(=O)N([C@H](C)CO)C[C@@H]1C | + | x
c1ccc2c(c1)[nH]c1nc(SCCN3CCCCC3)nnc12 | i | 2
COc1cccc(OC)c1C(=O)NC(=S)Nc1cccc(-c2nn3c(C)nnc3s2)c1 | i | 6
C[C@@H]1CN([C@@H](C)CO)C(=O)c2cc(NC(=O)Nc3ccc4c(c3)OCO4)ccc2O[C@H]1CN(C)CC1CCCCC1 | i | x
O=C(NCCSc1c(-c2ccc(Br)cc2)[nH]c2ccccc12)c1ccncc1 | i | x
O=C(Nc1ccccc1)NC1(c2cn(CC(=O)N3CCN(c4ccccc4)CC3)nn2)CCCCC1 | i | x
C[C@@H]1CN([C@@H](C)CO)C(=O)c2cc(NC(=O)c3ccncc3)ccc2O[C@@H](C)CCCCO[C@H]1CN(C)C(=O)Nc1cccc2ccccc12 | i | x
O=C1c2ccccc2C(=O)N1C[C@@H]1CCCN(Cc2ccc(OCCO)cc2)C1 | + | x
N#CCCN(CCC#N)C(=O)c1ccccc1Oc1ccccc1 | i | 0
Cc1ccccc1C(=O)Nc1ccc(OCC(=O)O)cc1 | + | 0
C[C@@H]1CCCCO[C@H](CN(C)Cc2ccccc2)[C@@H](C)CN([C@@H](C)CO)C(=O)c2cc(NS(=O)(=O)c3ccccc3)ccc2O1 | i | x
O=c1c(O)c(-c2ccccc2)oc2cc(O)cc(O)c12 | x | 1
C/S(=N\S(=O)(=O)c1cccc2nsnc12)c1ncc(Cl)cc1C(F)(F)F (configuration not stated) | i | x
C[C@@H]1CN([C@@H](C)CO)C(=O)c2cc(NS(=O)(=O)c3ccccc3)ccc2O[C@@H](C)CCCCO[C@H]1CN(C)C(=O)c1ccncc1 | i | x
COc1cc(O)c2c(=O)cc(-c3ccccc3)oc2c1OC | i | 23*
